These results are taken from PubChem BioAssay (NCATS).

Results filed as inconclusive are left out. Calls of active or inactive are those of the source. Unless noted, calls follow the shape of the dose curve; as a rule, active = well fitted curve in the direction sought with a large enough effect; inconclusive = small, poorly fitted or top-dose-only effect, or another doubt; inactive = no such curve, though single readings can be large; an effect the other way counts as inactive or inconclusive.

The target of test [1] is Ferritin light chain (Equus caballus) (UniProt P02791). The test can be described thus: qHTS Validation Assay for Identification of Novel General Anesthetics (AID 2323). Also: series mostly up to about 77 µM. In a few lines:
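Apoferritin from horse spleen (10 uM) was mixed with 1-aminoanthracene at 50% saturation in PBS, then compounds were added. After 10 min at room temperature, fluorescence was read (ex 380 nm, em 535 nm) and normalized to free-probe and complex controls.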

Test [2] deals with ATP-dependent DNA helicase Q1 (Homo sapiens) (UniProt P46063). The test can be described thus: qHTS Validation Assay for Inhibitors of RecQ-Like Dna Helicase 1 (RECQ1) (AID 2353). The essentials:
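RECQ1T1 50 nM; forked duplex (20 bp + 30-nt ss tails) 200 nM, ATP 2 mM final; pH 8.0, 2 mM MgCl2, 2.5 ug/ml poly(dI-dC); 15 min compound preincubation; discontinuous kinetic read over 2 h at RT.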
A general note: Quantitative high-throughput screening tests each substance at several concentrations.

Test [3] concerns the target RecQ-like DNA helicase BLM (Homo sapiens) (UniProt P54132). The test can be described thus: qHTS Validation Assay for Inhibitors of Bloom's syndrome helicase (BLM) (AID 2364). In a few lines:
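BLM 50 nM in 25 mM Tris-HCl pH 8.0, 5 mM NaCl, 2 mM MgCl2, 1 mM DTT, 0.01% Tween-20, 2.5 ug/ml poly(dI-dC); 15 min cpd preinc, RT. Start: 200 nM forked DNA + 2 mM ATP (final). TAMRA read, 2 reads 2 h apart.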

Test [4] in a line: Cytometric Cell-Based qHTS for Inhibitors of the mTORC1 Signaling Pathway in MEF (Tsc2-/-, p53-/-) Cells (AID 2660).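 Also: Tsc2 and p53 null MEFs carrying empty vector with compound for 24 h; percent of cells above a phospho-rpS6 to PI ratio cutoff in each well; series mostly up to about 38 µM.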 The essentials:
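Immunofluorescence qHTS of rpS6 Ser235/236 phosphorylation: MEFs (Tsc2-/-, p53-/-) treated 24 h, 37 C, in DMEM + 10% FBS. Alexa-488 signal normalized to PI count, referenced to rapamycin (7.5 nM) and DMSO; PI cell number recorded for viability.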

Test [5] can be described thus: High Content Imaging Cell-Based qHTS for Inhibitors of the mTORC1 Signaling Pathway in MEF (Tsc2-/-, p53-/-) Cells (AID 2666).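 Also: percent of cells scored positive for phospho-rpS6 Ser235/236 immunostaining by imaging.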 In a few lines: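 Inhibition of rpS6 phosphorylation is measured by immunofluorescence imaging in empty-vector Tsc2-/-, p53-/- mouse embryonic fibroblasts after 24 hrs compound exposure at 37 degree Celsius. Results are reported as % positive cells per well.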

Test [6] can be described thus: High Content Imaging Cell-Based qHTS for Inhibitors of the mTORC1 Signaling Pathway in MEF Cells (AID 2667).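 Also: Tsc2-/- p53-/- MEFs stably re-expressing wild-type Tsc2 exposed 24 h; series mostly up to about 38 µM.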 The essentials: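 Fixed-cell imaging of phospho-S6 (Ser235/236, Alexa-488) after 24 hrs of compound treatment at 37 degree Celsius. Signal was normalized to Hoechst, and thresholds from the highest and lowest wells split cells into % active versus % non-active.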

Test [7] is described as follows: Cytometry Cell-Based qHTS for Inhibitors of the mTORC1 Signaling Pathway in MEF cells (AID 2668).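 Also: Tsc2-/- p53-/- mouse embryonic fibroblasts stably re-expressing wild-type Tsc2; percent cells positive for phospho-rpS6 Ser235/236 relative to propidium iodide stain; series mostly up to about 38 µM.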 The essentials: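 Pathway inhibition in WT Tsc2-rescued Tsc2-/-, p53-/- MEFs is measured as the Alexa-488 phospho-rpS6 to propidium iodide intensity ratio after 24 hrs of compound at 37 degree Celsius. PI-stained cell number gives viability.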
Test [8] can be described thus: Validation screen for small molecules that induce DNA re-replication in MCF 10A normal breast cells (AID 463097). Also: nearly all actives have a fitted effect of over 60% in size. Also: potency is read from the fitted curve at half-maximal effect. The essentials: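 DNA re-replication was detected as a rise in nuclei with elevated Hoechst fluorescence after a 48 hr compound exposure of MCF 10A cells at 37 C.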
The target in test [9] is Ubiquitin carboxyl-terminal hydrolase 2 (Homo sapiens) (UniProt O75604). Nature of the test: qHTS Validation Assay for Inhibitors of Ubiquitin-specific Protease USP2a Using CHOP2 as the Reporter (AID 463106). In a few lines: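 Inhibition is expressed relative to NEM as the full-inhibition control, with concentration-response curves classed by fit quality, magnitude and activity. Enzyme (USP2 core, 10nM) meets 25nM Ub-CHOP2 after compound preincubation; readings are taken at 60min.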

Test [10] addresses DNA polymerase III PolC-type (Bacillus subtilis (strain 168)) (UniProt P13267). Nature of the test: qHTS Validation Assay for the Inhibitors of DNA Replication in Gram-Positive Bacteria (AID 485295).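 Also: reconstituted holoenzyme with PolC plus beta clamp SSB and primase; PicoGreen fluorescence of double-stranded DNA made on primed circular M13 template; series mostly up to about 57 µM.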 In a few lines: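 Primed replication of single-stranded M13Gori by a four-protein B. subtilis holoenzyme is measured at room temperature. Double-stranded product is quantified by PicoGreen fluorescence after an EDTA stop; inhibition is scaled between DMSO and EDTA controls.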

In test [11] the target is Tumor susceptibility gene 101 protein (Homo sapiens) (UniProt Q99816). The test can be described thus: qHTS Validation Assay for Iinhibitors of HIV-1 Budding by Blocking the Interaction of PTAP/TSG101 (AID 485342; calls by dose curve). In a few lines: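 Fluorescence anisotropy measured PTAP-Tsg101 interaction. Final concentrations were 10 uM protein domain and 50 nM labeled peptide, equilibrated 20 min at room temperature.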

Test [12] is described as follows: qHTS Validation Assay to Find Inhibitors of Chronic Active B-Cell Receptor Signaling (AID 485345; active = well fitted curve in the direction sought with a large enough effect in the main read-out, with a control signal flat, not every such curve was filed as active). In a few lines:
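TMD8 ABC-DLBCL cells with dox-inducible green luciferase–IκBα fusion and red native luciferase; compounds 46 uM–3 nM, 4 h at 37C with doxycycline in 0.5% FBS IMDM. Green/red ratio normalized to basal and 10 uM MG-132.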

A short description of test [13]: Quantitative high throughput screen for delayed death inhibitors of the malarial parasite plastid, 96 hour incubation (AID 488745). Also: nearly all actives have a fitted effect of over 70% in size. Also: potency is read from the fitted curve at half-maximal effect. In a few lines: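 Luciferase-expressing P. falciparum, infected RBCs 2% Hct/0.1% parasitemia (final); 96 h cpd exposure, 37 C, 5% CO2; RPMI 1640 + 0.5% Albumax, bicarbonate, gentamycin. Readout: luminescence loss = growth inhibition.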

A short description of test [14]: Quantitative high throughput screen for delayed death inhibitors of the malarial parasite plastid, 48 hour incubation (AID 488752). Also: nearly all actives have a fitted effect of over 65% in size. In a few lines: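 Luciferase-expressing P. falciparum in RBCs, 2% Hct, 0.1% parasitemia final; RPMI 1640 + 0.5% Albumax; 48 h, 37 C, 5% CO2; luminescence readout, signal drop = growth inhibition.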
The target in test [15] is Thioredoxin reductase 1, cytoplasmic (Rattus norvegicus) (UniProt O89049). Nature of the test: qHTS Assay for Substrates of Mammalian Selenoprotein Thioredoxin Reductase 1 (TrxR1) (AID 488772).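 Also: series mostly up to about 57 µM; a drop in NADPH fluorescence below the no-compound background marks a TrxR1 substrate.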 The essentials:
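In this dual-purpose format, potential substrates are identified from the first fluorescence read after selenite addition, not from the 8-minute delta. Rat enzyme is preincubated with NADPH and then with compound at ~22 deg C.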

The target is the same in test [16]. Nature of the test: qHTS Assay for Inhibitors of Mammalian Selenoprotein Thioredoxin Reductase 1 (TrxR1) (AID 488773).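 Also: drop in NADPH fluorescence over an 8 min run after selenite addition; series mostly up to about 57 µM; nearly all actives have a fitted effect of over 40% in size.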 The following applies: Potency: inhibition. The essentials:
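Inhibition is scored from the loss of NADPH fluorescence between first and last reads of an 8-min kinetic run. Selenite (400 uM) was the substrate, added after 15 min compound preincubation at room temperature.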

Test [17] concerns the target M-phase phosphoprotein 8 (Homo sapiens) (UniProt Q99549). The test can be described thus: qHTS Validation Assay for Inhibitors for MPP8 Chromodomain Interactions with Methylated Histone Tails (AID 488949). Also: nearly all actives have a fitted effect of over 55% in size. Also: potency is read from the fitted curve at half-maximal effect. The essentials:
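Disruption of the preformed MPP8–trimethyl-H3K9 peptide complex (both 50 nM, 30 min, RT) is measured after 30 min compound exposure, using AlphaScreen proximity beads; aurintricarboxylic acid titration serves as plate control.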

The target of test [18] is Beta-2 adrenergic receptor (Homo sapiens) (UniProt P07550). The test can be described thus: qHTS validation assay of beta-arrestin-biased ligands of beta2-adrenergic receptor (AID 485366). The essentials:
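Agonism was measured as beta-arrestin recruitment to recombinant beta2-AR, releasing tTA to drive luciferase. Cells were exposed for 18 hr at 37 degrees C to a series up to 46 microM. %Activity from corrected luminescence gave concentration-response curves.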

Test [19] deals with Flap endonuclease 1 (Homo sapiens) (UniProt P39748). The test can be described thus: qHTS Validation Assay for the Inhibitors of Human Flap endonuclease 1 (FEN1) (AID 488816). The essentials:
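Steps: add FEN1 (10 nM reagent) or buffer only; pin compounds; hold 15 min at room temperature; start with substrate, 50 nM final; read at 0 and 15 min; correct, normalize and fit a four-parameter Hill curve.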

Test [20] addresses ATP-dependent 6-phosphofructokinase (Trypanosoma brucei brucei) (UniProt O15648). Nature of the test: qHTS Validation Assay to Find Inhibitors of T. brucei phosphofructokinase (AID 485368). The following applies: outcome: dose series up to 57.5 µM. In a few lines:
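ADP-Glo luminescence, two-step: residual ATP depleted, then ADP converted to ATP for luciferase. Enzyme 1.25 nM, F6P 0.5 mM, ATP 0.1 mM, pH 8.0 TEA buffer, 45 min RT. Curves fitted and classed by quality and efficacy.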

Chain of ATP-dependent DNA helicase Q1 (Homo sapiens) (P46063 whole entry, looked up): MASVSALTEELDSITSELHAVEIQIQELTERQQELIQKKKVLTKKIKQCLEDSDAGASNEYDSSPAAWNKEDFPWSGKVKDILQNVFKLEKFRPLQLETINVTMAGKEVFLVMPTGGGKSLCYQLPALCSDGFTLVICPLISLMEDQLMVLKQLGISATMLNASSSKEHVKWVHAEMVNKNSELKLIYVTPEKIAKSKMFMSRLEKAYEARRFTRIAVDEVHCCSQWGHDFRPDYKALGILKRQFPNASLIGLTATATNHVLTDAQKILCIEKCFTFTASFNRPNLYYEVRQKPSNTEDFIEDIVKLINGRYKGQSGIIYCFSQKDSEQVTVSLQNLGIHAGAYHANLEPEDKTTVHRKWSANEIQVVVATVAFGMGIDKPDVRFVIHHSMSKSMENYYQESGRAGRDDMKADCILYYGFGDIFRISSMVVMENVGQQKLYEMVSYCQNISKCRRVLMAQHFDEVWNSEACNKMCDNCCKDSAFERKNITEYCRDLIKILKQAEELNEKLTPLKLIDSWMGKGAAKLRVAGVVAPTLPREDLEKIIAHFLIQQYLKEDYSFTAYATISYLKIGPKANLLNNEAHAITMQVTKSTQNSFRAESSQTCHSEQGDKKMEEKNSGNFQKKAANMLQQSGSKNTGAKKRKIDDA
Chain of Thioredoxin reductase 1, cytoplasmic (Rattus norvegicus) (O89049 whole entry, looked up): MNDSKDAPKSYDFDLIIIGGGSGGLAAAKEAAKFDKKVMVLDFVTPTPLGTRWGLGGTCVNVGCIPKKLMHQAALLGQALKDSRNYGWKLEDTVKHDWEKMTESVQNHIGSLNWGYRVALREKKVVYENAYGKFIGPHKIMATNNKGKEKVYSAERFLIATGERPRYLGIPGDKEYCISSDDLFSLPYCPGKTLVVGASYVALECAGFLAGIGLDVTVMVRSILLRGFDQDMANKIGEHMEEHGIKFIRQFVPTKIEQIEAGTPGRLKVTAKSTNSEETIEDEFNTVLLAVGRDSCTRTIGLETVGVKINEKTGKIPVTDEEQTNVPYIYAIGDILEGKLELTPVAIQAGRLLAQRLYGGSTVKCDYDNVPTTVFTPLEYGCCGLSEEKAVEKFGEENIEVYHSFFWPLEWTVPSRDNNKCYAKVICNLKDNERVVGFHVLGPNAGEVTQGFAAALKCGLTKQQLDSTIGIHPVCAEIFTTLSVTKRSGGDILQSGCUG
Chain of Beta-2 adrenergic receptor (Homo sapiens) (P07550 whole entry, looked up): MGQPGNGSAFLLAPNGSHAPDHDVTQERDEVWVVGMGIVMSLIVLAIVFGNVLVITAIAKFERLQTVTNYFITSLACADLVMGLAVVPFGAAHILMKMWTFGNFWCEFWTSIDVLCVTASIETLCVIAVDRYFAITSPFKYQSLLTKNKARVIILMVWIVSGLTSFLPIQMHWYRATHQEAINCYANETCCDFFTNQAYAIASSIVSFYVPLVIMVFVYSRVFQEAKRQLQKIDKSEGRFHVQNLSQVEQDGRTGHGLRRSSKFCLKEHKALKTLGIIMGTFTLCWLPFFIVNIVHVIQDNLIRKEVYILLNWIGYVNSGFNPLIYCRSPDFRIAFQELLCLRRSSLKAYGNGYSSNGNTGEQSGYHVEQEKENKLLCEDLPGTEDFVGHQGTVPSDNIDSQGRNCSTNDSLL
Chain of M-phase phosphoprotein 8 (Homo sapiens) (Q99549 whole entry, looked up): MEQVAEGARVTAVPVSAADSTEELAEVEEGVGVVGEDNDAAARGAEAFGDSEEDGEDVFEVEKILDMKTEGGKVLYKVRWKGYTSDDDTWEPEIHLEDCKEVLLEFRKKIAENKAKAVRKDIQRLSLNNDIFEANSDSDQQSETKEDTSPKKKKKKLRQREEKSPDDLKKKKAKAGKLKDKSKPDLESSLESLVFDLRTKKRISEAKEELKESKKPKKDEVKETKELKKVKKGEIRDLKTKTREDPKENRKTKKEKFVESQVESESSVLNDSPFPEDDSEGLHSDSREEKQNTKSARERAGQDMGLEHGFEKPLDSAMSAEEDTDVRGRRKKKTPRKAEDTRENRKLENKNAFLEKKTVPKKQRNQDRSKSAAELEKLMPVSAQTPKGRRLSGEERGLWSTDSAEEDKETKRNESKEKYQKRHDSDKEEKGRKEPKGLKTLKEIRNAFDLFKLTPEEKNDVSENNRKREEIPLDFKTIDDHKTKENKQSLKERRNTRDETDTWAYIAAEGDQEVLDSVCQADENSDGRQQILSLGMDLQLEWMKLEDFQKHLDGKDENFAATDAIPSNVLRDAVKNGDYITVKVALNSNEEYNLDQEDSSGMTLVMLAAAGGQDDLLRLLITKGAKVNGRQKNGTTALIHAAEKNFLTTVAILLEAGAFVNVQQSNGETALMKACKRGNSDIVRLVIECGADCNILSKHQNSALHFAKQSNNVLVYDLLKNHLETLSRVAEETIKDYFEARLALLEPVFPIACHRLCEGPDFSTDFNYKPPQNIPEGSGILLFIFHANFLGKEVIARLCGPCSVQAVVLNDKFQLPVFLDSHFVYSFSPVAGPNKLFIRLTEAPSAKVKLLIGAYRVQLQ
Chain of DNA polymerase III PolC-type (Bacillus subtilis (strain 168)) (P13267 whole entry, looked up): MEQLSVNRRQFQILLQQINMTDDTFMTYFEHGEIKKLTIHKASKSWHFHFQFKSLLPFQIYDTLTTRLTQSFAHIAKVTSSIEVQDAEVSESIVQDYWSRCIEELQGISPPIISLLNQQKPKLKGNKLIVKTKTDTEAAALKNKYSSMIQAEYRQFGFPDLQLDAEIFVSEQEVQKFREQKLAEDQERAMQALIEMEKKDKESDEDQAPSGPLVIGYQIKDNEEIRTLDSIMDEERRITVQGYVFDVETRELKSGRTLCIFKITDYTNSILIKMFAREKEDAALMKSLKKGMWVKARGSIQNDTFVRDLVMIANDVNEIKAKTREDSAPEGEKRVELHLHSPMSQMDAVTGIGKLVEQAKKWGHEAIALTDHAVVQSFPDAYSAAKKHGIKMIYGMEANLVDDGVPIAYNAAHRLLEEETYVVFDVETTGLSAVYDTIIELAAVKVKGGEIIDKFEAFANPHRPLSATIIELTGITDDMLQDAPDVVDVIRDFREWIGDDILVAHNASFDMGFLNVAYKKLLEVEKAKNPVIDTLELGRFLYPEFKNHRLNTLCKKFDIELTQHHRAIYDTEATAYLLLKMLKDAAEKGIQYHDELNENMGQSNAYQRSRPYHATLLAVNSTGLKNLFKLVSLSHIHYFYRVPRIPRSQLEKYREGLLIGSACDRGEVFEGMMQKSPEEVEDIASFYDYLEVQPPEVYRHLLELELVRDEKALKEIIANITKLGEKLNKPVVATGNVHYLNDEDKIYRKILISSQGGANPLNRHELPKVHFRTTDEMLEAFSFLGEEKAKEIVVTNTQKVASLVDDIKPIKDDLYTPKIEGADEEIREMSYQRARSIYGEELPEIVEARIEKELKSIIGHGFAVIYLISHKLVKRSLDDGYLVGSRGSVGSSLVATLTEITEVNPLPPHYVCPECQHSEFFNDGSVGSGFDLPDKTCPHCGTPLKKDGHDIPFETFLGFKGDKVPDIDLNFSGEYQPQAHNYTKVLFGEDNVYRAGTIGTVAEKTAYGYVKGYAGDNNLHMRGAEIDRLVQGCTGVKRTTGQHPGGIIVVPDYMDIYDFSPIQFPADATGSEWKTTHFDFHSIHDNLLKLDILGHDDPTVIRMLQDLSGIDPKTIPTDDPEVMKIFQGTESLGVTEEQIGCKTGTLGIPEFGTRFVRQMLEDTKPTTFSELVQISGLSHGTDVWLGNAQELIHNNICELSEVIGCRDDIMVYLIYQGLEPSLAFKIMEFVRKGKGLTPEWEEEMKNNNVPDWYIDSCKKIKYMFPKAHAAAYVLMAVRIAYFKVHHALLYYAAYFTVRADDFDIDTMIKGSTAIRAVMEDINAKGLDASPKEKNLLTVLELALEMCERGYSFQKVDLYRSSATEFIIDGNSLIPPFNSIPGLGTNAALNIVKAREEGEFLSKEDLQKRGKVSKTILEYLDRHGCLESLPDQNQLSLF
Chain of Tumor susceptibility gene 101 protein (Homo sapiens) (Q99816 whole entry, looked up, the tested form may be a part): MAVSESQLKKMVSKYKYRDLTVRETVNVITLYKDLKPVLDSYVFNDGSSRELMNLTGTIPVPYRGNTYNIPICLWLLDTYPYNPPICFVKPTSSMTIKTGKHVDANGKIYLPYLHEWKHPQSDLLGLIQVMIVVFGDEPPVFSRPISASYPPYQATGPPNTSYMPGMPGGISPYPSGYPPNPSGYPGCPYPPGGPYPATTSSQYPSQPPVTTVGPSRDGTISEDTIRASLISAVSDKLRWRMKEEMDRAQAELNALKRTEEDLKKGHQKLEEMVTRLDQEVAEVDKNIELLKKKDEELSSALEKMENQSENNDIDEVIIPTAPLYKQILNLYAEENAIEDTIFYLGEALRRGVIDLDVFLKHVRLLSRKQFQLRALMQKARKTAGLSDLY
Chain of Ubiquitin carboxyl-terminal hydrolase 2 (Homo sapiens) (O75604 whole entry, looked up): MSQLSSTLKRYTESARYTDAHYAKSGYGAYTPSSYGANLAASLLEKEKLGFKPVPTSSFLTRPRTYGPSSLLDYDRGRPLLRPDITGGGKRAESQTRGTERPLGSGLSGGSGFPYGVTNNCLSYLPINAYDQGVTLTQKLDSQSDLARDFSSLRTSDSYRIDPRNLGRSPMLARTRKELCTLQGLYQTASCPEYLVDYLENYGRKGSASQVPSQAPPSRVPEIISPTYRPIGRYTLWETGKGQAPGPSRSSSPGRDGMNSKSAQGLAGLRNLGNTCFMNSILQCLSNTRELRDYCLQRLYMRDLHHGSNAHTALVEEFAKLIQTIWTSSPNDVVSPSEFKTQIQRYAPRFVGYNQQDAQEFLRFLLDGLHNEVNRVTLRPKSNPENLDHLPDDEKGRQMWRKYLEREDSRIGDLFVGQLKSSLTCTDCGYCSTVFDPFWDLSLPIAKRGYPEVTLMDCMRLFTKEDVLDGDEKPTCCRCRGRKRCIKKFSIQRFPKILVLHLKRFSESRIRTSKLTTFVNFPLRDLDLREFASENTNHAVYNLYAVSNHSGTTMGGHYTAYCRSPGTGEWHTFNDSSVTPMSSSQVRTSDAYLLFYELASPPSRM
Chain of Ferritin light chain (Equus caballus) (P02791 2-175 limits assumed): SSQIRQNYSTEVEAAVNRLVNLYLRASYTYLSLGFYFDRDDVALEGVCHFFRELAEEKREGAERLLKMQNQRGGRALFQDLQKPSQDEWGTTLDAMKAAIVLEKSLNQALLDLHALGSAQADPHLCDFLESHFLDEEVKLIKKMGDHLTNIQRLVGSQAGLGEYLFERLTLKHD

As to `c1cnc(N2CCN(Cc3ccc4c(c3)OCO4)CC2)nc1`, the call in test [1], in test [4], in test [9], in test [11] and in test [15] was inactive. The Potency entry in [2], in [3], in [5], in [6], in [7] and in test [8] was “inactive” each time. Further, the Potency result in test [10], in [12], in test [13], in [14], in test [16] and in [17] was “inactive” throughout.
Consider `CN(C)CC/C=C1\c2ccccc2COc2ccccc21`, for which the compound was called inactive in [1], in test [4], in test [9], in [11], in test [18] and in test [15]. Besides, the Potency entry in test [2], in [3], in test [5], in [6], in test [7] and in test [8] was “inactive” in each case. Also, the Potency entry in [10], in test [12], in test [13], in test [16], in test [19] and in [17] was “inactive” each time.
As to `OCCN1CCN(CC/C=C2/c3ccccc3Sc3ccc(C(F)(F)F)cc32)CC1`, the outcome in test [1], in test [9], in test [11] and in [18] was inactive. For the same compound, the Potency result in test [2], in test [3], in test [6], in test [10], in test [16] and in test [19] was “inactive” in each case. The Potency in test [8] is 12.6 µM (active); in test [13] it was 6.57 µM (active); in [17] it was 25.1 µM (active).
On to `CNCCCN1c2ccccc2CCc2ccccc21`, for which the call in test [1], in [4], in test [9], in test [11] and in [20] was inactive. Also, the Potency result in [2], in test [3], in [5], in test [8], in test [10] and in test [12] was “inactive” each time. The Potency entry in [16] is “inactive”.
Regarding `CC(=O)Nc1nnc(S(N)(=O)=O)s1`, the call in test [1], in [4], in test [9], in [11], in test [20] and in [15] was inactive. The Potency entry in test [2], in test [5], in [6], in test [7], in test [8] and in [10] was “inactive” throughout. Also, the Potency entry in test [12], in test [13], in [16] and in test [19] was “inactive” throughout.
In the case of `CCOC(=O)c1cnc2c(cnn2CC)c1NN=C(C)C`, the compound was classed as inactive in test [1], in test [4], in test [9], in test [11] and in test [18]. The Potency entry in test [2], in test [5], in test [6], in test [7], in test [8] and in test [10] was “inactive” throughout. Moreover, the Potency result in test [12], in [13], in test [14], in test [16], in [19] and in [17] was “inactive” each time.
`COC(=O)[C@H]1[C@H]2C[C@@H]3c4[nH]c5cc(OC)ccc5c4CCN3C[C@H]2C[C@@H](OC(=O)c2cc(OC)c(OC)c(OC)c2)[C@@H]1OC`: the outcome in test [1], in test [4], in test [9] and in test [11] was inactive. Also, the Potency entry in test [2], in [5], in test [6], in [7], in test [16] and in test [19] was “inactive” throughout. For the same compound, the Potency in test [8] was 11.2 µM (active); in [13] it was 0.928 µM (active); in [17], 20 µM (active).
Consider `N[C@@H](COP(=O)(O)O)C(=O)O`, for which the compound was called inactive in test [1], in test [4], in test [9], in test [11], in [18] and in [15]. The Potency result in test [2], in [5], in [6], in test [7], in [8] and in test [10] was “inactive” throughout. Further, the Potency result in [12], in [13], in test [16] and in test [19] was “inactive” in each case.
